# Measurements as given in publication PMC5540273 (PLoS ONE, 2017).
# Tested on: CDK3
# Conditions: concentration: 1 μM, replicates: in singlicate; n = 1
# 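Also: KINOMEscan kinase panel screen.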
row,SMILES,%Inh [%]
1,N#CC1(c2cccc(C(=O)Nc3cccc(Oc4ccc5nc(NC(=O)C6CC6)sc5n4)c3)c2)CC1,0
2,Cc1ccc(C)c(NC(=O)Nc2ccc(C)c(-c3ccc(C(=O)Nc4ccncc4)cc3)c2)c1 [GSK1398473],0
3,O=C(Nc1n[nH]c2nc(-c3ccccc3O)ccc12)C1CC1 [SB-711880],22
4,CCn1c(-c2nonc2N)nc2c(-c3ccccc3)ncc(OCCCN)c21.O=C(O)C(F)(F)F.O=C(O)C(F)(F)F [GSK260205],0
5,Cl.Cl.NC(CNC(=O)c1cc(Br)c(-c2ccnc3[nH]ccc23)s1)c1ccccc1 (stereo not drawn) [GSK1322949],25
6,CCOc1nccc(-c2c(-c3ccc(F)cc3)ncn2C2CCNCC2)n1 [SB-249175],0
7,COc1cccc2c(-c3ccncc3)c(-c3ccc(F)cc3)nn12 [GW468513],6
8,CC(C)c1nc(-c2cccc(NS(=O)(=O)c3c(F)cccc3F)c2)c(-c2ccnc(Nc3ccc(N4CCOCC4)nc3)n2)s1.Cl [GSK1723980],99.7
9,O=C(Nc1n[nH]c2cc(-c3cccs3)ccc12)C1CC1 [SB-731284],16
10,Cc1ccc(NC(=O)c2cccc(N3CCCCC3)c2)cc1-c1ccc(C(=O)NCC2CC2)cc1 [GSK1917008],8
11,Cl.O=C(Nc1ccc(Oc2ccc3[nH]c(NC(=O)c4ccco4)nc3c2)cc1)Nc1cc(C(F)(F)F)ccc1F [GW683134],9
12,Cn1cc(-c2ccc3c(c2)CCN3C(=O)Cc2cc(F)cc(C(F)(F)F)c2)c2c(N)ncnc21 [GSK2635225],4
13,COc1cc(Nc2nccc(N3CCC(NS(=O)(=O)c4ccc(NC(C)=O)cc4)CC3)n2)cc(OC)c1OC [GSK1379825],7
14,O=C1NC(=O)C(c2ccccc2Cl)=C1Nc1cccc(Cl)c1 [SB-342409],14
15,Cc1cc(-c2ccnc(Nc3cccc(C#N)c3)n2)cc(C)c1O [GSK1440913],30
16,CC(C)NCC(Cc1ccccc1)NC(=O)c1cc(Br)c(-c2ccnc3[nH]ccc23)s1.Cl.Cl (stereo not drawn) [GSK1383281],0
17,Nc1ncc(-c2ccc3nccc(-c4ccncc4)c3c2)cc1S(=O)(=O)N1CCCCC1 [GSK1693850],7

row,SMILES,%Inh [%]
1,COc1cc(Nc2ccnc3cc(-c4ccncc4)ccc23)cc(OC)c1OC.Cl [GW494610],1
2,COC(=O)Nc1nc2ccc(Oc3ccc(NC(=O)Nc4cc(C(F)(F)F)ccc4F)cc3)cc2[nH]1.Cl [GW654607],18
3,c1ccc(Oc2ccc(Nc3ccnc4cc(-c5ccc(CN6CCCCC6)o5)ccc34)cc2)nc1 [GW567143],7
4,COc1cccc(CC(=O)N2CCc3cc(-c4cn(C)c5ncnc(N)c45)ccc32)c1 [GSK2608899],12
5,COc1ccc(C)c(Nc2ccnc(Nc3ccc(-c4cnc[nH]4)cc3)n2)c1.Cl [GW784041],3
6,CCNC(=O)/C=C/c1n[nH]c2cc(Sc3ccccc3C(=O)NC)ccc12,39
7,Cl.N#CCc1ccc(Nc2nccc(Nc3ccc(Oc4ccccc4)cc3)n2)cc1 [GW639905],4
8,CC(=O)Nc1cn2nc(Oc3cccc(NC(=O)c4cccc(C(F)(F)F)c4)c3)ccc2n1,24
9,CCNc1nccc(-c2c(-c3ccc(F)cc3)ncn2C2CCN(C)CC2)n1,0
10,COC(=O)Nc1nc2cc(Oc3ccc(NC(=O)Nc4cccc(SC)c4)cc3)ccc2[nH]1.Cl [GW697999],8
11,Fc1cc(Cl)ccc1Nc1ccnc2cc(-c3ccc(CN4CCOCC4)o3)ccc12 [GW560109],18
12,NCCC(NC(=O)c1cc(Br)c(-c2ccnc3[nH]ccc23)s1)c1ccccc1.O=C(O)C(F)(F)F.O=C(O)C(F)(F)F (stereo not drawn) [GSK1307810],6
13,Cc1ccc(O)cc1Nc1ccnc2cc(-c3ccc(CN4CCCCC4)o3)ccc12 [GW557777],8
14,CCn1cnc2c(NCc3ccccc3)ncnc21 [SKF-96418],0
15,CN(c1ccc(F)c(NC(=O)c2cccc(OC(C)(C)C#N)c2Cl)c1)c1ccc2nc(NC(=O)C3CC3)sc2n1,1
16,Cn1cc(-c2ccc3c(c2)CCN3C(=O)Cc2cc(F)cc(F)c2F)c2c(N)ncnc21 [GSK2634140],45
